IL-1B inflam inh: qHTS for Inhibitors of Inflammasome Signaling: IL-1-beta AlphaLISA Primary Screen | THP-1 LPS/ATP IL-1B secretion, AlphaLISA, 16 h; hits give low values | activity change, % at 57.5 µM | actives 4.7% (n = 360,000) | AID 743279, 2014; in the data active = activity change below about -50%; inconclusive = mostly about -30% to -49%
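Secreted IL-1B measured by AlphaLISA bead assay after 16 h compound exposure of THP-1 cells; compounds (final up to 57.5 uM) added 1 h before LPS (250 ng/mL) and ATP (1.25 mM) stimulation; lower signal means less secretion.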
TDP1 cell noCPT: qHTS for Inhibitors of human tyrosyl-DNA phosphodiesterase 1 (TDP1): qHTS in cells in absence of CPT. DT40 Tdp1-/- hTDP1 cells, no CPT, ATP luminescence, 48 h. Potency, µM (series often up to 46.2 µM), without a hit: top-dose activity change, negative = growth inhibition, usual class: inhibitors. actives 15% (n = 420,000); also: potency is read from the fitted curve at half-maximal effect; nearly all actives have a fitted effect of over 55% in size
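Readout: luminescence from CellTiter-Glo after 30 min in the dark at RT. Cells: DT40 Tdp1-/- with stable hTDP1, 400/well. Exposure: compounds alone, ≥48 hr, 37 °C.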
RORg inh: qHTS for inhibitors of ROR gamma transcriptional activity | Drosophila S2 Gal4-RORgamma UAS-luciferase reporter, 20 h | actives 5.4% (n = 310,000) | Nuclear receptor ROR-gamma (Mus musculus), P51450 | Potency, µM (titrated, usually from 53.6 µM), without a hit: at the top dose activity change, negative = inhibition, usual class: inhibitors; also: potency is read from the fitted curve at half-maximal effect; nearly all actives have a fitted effect of over 60% in size
Target sequence (P51450 whole entry, looked up, the tested form may be a part): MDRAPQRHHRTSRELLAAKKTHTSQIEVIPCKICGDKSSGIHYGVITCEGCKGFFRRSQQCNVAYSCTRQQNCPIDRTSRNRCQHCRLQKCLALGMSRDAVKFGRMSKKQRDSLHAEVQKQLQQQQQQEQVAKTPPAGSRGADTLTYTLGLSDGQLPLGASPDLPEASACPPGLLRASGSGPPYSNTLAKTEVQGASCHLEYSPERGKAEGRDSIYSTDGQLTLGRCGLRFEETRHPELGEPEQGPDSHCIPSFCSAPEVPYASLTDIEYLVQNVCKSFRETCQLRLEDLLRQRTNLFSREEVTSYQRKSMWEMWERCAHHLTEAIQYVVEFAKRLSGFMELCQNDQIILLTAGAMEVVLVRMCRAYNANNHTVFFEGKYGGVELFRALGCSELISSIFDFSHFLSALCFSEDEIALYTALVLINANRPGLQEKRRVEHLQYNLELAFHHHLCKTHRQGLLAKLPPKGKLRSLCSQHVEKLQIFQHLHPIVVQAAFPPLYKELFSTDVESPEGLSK
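In this cell-based reporter format, copper sulfate (700 uM final) drives Gal4–ROR gamma fusion expression from a metallothionein promoter in Drosophila Schneider cells; compounds preincubated 1 hr, reporter read after 20 hr at ambient temperature.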
VP16 counter: VP16 counterscreen qHTS for inhibitors of ROR gamma transcriptional activity. Drosophila S2 Gal4-VP16 UAS-luciferase, luminescence, 20 h. Potency, µM (top dose mostly 53.6 µM), inactives show at the highest dose activity, negative = inhibition, actives largely listed as inhibitors. actives 3.5% (n = 310,000);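 also: Gal4-VP16 expression switched on by copper sulfate through the metallothionein promoter; potency is read from the fitted curve at half-maximal effect; nearly all actives have a fitted effect of over 50% in size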
LDHA block: qHTS assay for inhibitors of human lactate dehydrogenase; purified LDHA, NADH/diaphorase-resazurin fluorescence; hits give low values; L-lactate dehydrogenase A chain (Homo sapiens), P00338; activity change, % (values are at about 110 or 230 µM); actives 0.15% (n = 480,000); in the data active = activity change below about -30%; inconclusive = mostly about -25% to -30%;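 also: plate controls were DMSO wells for no effect and wells without enzyme for full effect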
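Resorufin fluorescence (ex540/em590), read at 0 and 20 min after diaphorase/resazurin addition, reports the NADH left after a 5 min room-temperature reaction of 2 nM human LDH5 with 0.06 mM NADH and 0.2 mM pyruvate.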
TDP1 cell CPT: qHTS for Inhibitors of human tyrosyl-DNA phosphodiesterase 1 (TDP1): qHTS in cells in presence of CPT; chicken DT40 Tdp1-/-;hTDP1 cells + 20 nM CPT, ATP luminescence, 48 h; Potency, µM (series often up to 46.2 µM), without a hit: at the top dose activity change, negative = growth inhibition, most hits filed as inhibitors; actives 12% (n = 420,000); also: potency is read from the fitted curve at half-maximal effect; nearly all actives have a fitted effect of over 55% in size
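Cell growth measured by CellTiter-Glo luminescence after a minimum 48 h, 37 C compound exposure with 20 nM CPT in Tdp1-knockout DT40 cells stably expressing hTDP1, seeded 400/well; qHTS titration format.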
An asterisk follows results filed as active; i = inactive; ? = inconclusive; nt = not tested or not shown; [ ] = dose if it differs, or a comment. Most compounds without a hit are left out; they make up all but 18% or so of the library. Unless noted, calls follow the shape of the dose curve; as a rule, active = well fitted curve in the direction sought with a large enough effect; inconclusive = small, poorly fitted or top-dose-only effect, or another doubt; inactive = no such curve, though single readings can be large; an effect the other way counts as inactive or inconclusive. Unless noted, % is scaled to controls: 0 for no effect and ±100 for the full control effect.

SMILES	IL-1B inflam inh	TDP1 cell noCPT	RORg inh	VP16 counter	LDHA block	TDP1 cell CPT
CCOc1cc(N2CCOCC2)c(OCC)cc1NC(=O)COc1ccccc1[N+](=O)[O-]	-80*	?	-17%	2%	-6	-10%
O=S(=O)(NCc1ccccn1)c1cccc2nsnc12	22	9%	7.9µM*	?	-2	4%
CC(C)N1CCC1(C)C(=O)Nc1cccc2ccccc12 (stereo not given)	12	?	nt	nt	3	?
Cc1c(CC(=O)NCCc2ccccc2)c(=O)oc2c(C)c3occ(C(C)(C)C)c3cc12	nt	18µM*	nt	nt	-1	16µM*
C=C(C)c1cccc(C(C)(C)NC(=O)NC2CCN(Cc3ccccc3)CC2)c1	-12	18µM*	-3%	-12%	-3	?
Cc1ccc(F)cc1NC(=S)NCc1ccccc1	nt	nt	nt	nt	0	nt
OC1(c2cccc3ccccc23)CCN(Cc2ccccc2)C1 (stereo not given)	nt	nt	nt	nt	2	nt
Cc1nc2ccccc2c2oc(C(=O)Nc3ccc(C(C)C)cc3)cc12	-2	21µM*	?	-6%	4	?
O=C(Nc1cccc(NC(=S)NC(=O)c2cccs2)c1)c1ccccc1	-6	?	10µM*	?	-4	-12%
COc1ccccc1/C=C/C(=O)N1CCOCC1	14	-6%	1%	1%	-3	-11%
O=C(CN1CCC(n2nnc3cc(C(F)(F)F)ccc32)CC1)N1CCc2ccccc21	28	10µM*	-12%	7%	-2	13µM*
O=C(O)/C(=C\c1cn(-c2ccccc2)nc1-c1cccnc1)NC(=O)c1ccccc1	0	24%	4%	-10%	0	-10%
S=C1SCN(Cc2cccnc2)CN1Cc1ccccc1	-107*	4.6µM*	3.2µM*	6.3µM*	-6	2.9µM*
CC(C)COc1ccc(CC(=O)NO)cc1	nt	?	nt	nt	5	8.9µM*
Cc1ccc(Cn2cccc2/C=C2/C(=N)N3C=CSC3=NC2=O)cc1	24	?	13µM*	?	-2	?
Cc1c(C(=O)NC2CCCc3ccccc32)oc2ccc(S(=O)(=O)N3CCCCC3)cc12 (stereo not given)	23	?	1%	-1%	1	0.26µM*
COC(=O)C(CCSC)NS(=O)(=O)c1ccc(Cl)cc1 (stereo not given)	8	-18%	6%	0%	-1	-9%
CC(C)C[C@@H](CN1CCC[C@H]1CN1C(=O)C(=O)NC[C@@H]1Cc1ccccc1)N1C[C@H](Cc2ccc(O)cc2)N(CC2CCCCCC2)C(=O)C1=O	-76*	23µM*	nt	nt	3	23µM*
Cn1cc(CN2CCC(C(=O)NC(c3ccc(F)cc3)c3ccc4ccccc4n3)CC2)c2ccccc21 (stereo not given)	-81*	7.3µM*	nt	nt	-2	12µM*
COc1cc(/C=N\Nc2nc3ccccc3o2)cc(OC)c1OC	?	?	?	?	1	?
NC(=O)c1ccsc1NC(=O)COC(=O)Cc1ccc(F)cc1	25	?	nt	nt	-5	-14%
O=C1ON=C(c2ccc([N+](=O)[O-])cc2)/C1=C/c1ccccc1O	-18	?	0%	?	-43*	?
O=[N+]([O-])c1ccc(Cl)c2cccnc12	-22	?	21%	-12%	2	-26%
CCN(CC)c1ccc(-c2nnc(SCCS(=O)(=O)c3ccc(Cl)cc3)o2)cc1	nt	nt	nt	nt	0	nt
Cc1n[nH]c(C)c1NC(=O)CN1CCN(S(=O)(=O)c2ccc(C(F)(F)F)cc2)CC1	-23	10%	nt	nt	-37*	-24%
SMILES	IL-1B inflam inh	TDP1 cell noCPT	RORg inh	VP16 counter	LDHA block	TDP1 cell CPT
CCCc1cc(C(=O)OCC(=O)NC(=O)NC2CCCC2)sc1C	nt	nt	nt	nt	10	nt
O=C(CN1CCC(C(=O)c2ccc3c(c2)OCCO3)CC1)Nc1ccccc1C(F)(F)F	-57*	?	?	-7%	0	?
COc1ccc(CCNC(=O)COC(=O)c2ccc([N+](=O)[O-])o2)cc1	-13	-20%	nt	nt	13	-27%
Cc1cc(C)c2nc(NC(=O)c3ccc(S(=O)(=O)N4CCC(C)CC4)cc3)sc2c1	nt	-6%	nt	nt	-3	-19%
COc1ccc(N(Cc2cccs2)C(=O)Cn2nnc(-c3cccc(F)c3)n2)cc1	nt	nt	nt	nt	-2	nt
CCCC(=O)Nc1ccc(N2CCCCC2)cc1	-7	-25%	-3%	-7%	1	-3%
NC(=S)NN=C1C2CC3CC(C2)CC1C3	0	?	2µM*	?	-3	?
CC(C)(C)c1cc(NC(=O)C2(C)CCN2C(=O)c2ccccc2CCc2ccccc2)no1 (stereo not given)	6	21µM*	nt	nt	-3	?
CCOC(=O)c1[nH]cnc1C(=O)Nc1ccc([N+](=O)[O-])cc1	9	-24%	0%	-12%	-4	?
CCN1C(=O)[C@H]2[C@@H](c3ccc(-c4cccc(Cl)c4)c(OC)c3)N3CCC[C@@]3(C(=O)OC)[C@H]2C1=O	-51*	9.2µM*	nt	nt	-4	13µM*
O=C(Cc1coc2ccc3ccccc3c12)N1CCN(c2ncccn2)CC1	-23	?	0%	-1%	0	?
Cc1nc2sccn2c1CN1Cc2ccccc2OC(c2ccccc2F)C1 (stereo not given)	nt	18µM*	nt	nt	nt	6%[9.04 µM]
CN(CC(=O)Nc1ccc(Cl)c(C(F)(F)F)c1)C(=O)c1cn2ccccc2n1	-8	10µM*	nt	nt	-2	13µM*
O=C(/C=C\c1cccs1)c1c(O)ccc2ccc(=O)oc12	-83*	?	-22%	-18%	-6	?
CCOC(=O)C1=C(C)NC(=S)NC1c1ccco1 (stereo not given)	-9	?	-39%	-4%	4	-3%
Cc1ccc(-c2nc(CN(C)CC(=O)N(C)C)co2)cc1	nt	nt	nt	nt	7	nt
Cc1nn(S(=O)(=O)c2ccc(Cl)cc2)c(C)c1S(=O)(=O)N1CCCCCC1	nt	-14%	nt	nt	-2	1%
CC(=O)Nc1ccc(-c2nc(N3CCCC3)sc2C)cc1	nt	nt	nt	nt	1	nt
O=[N+]([O-])c1ccc2[nH]c3c(c2c1)CCC/C3=N\O	nt	nt	nt	nt	-1	nt
CN(C)c1ccc(-c2nc3ccccc3c(=O)[nH]2)cc1	-10	?	5.6µM*	?	-4	?
CCOc1cc(/C=N/Nc2nc(-c3cccc(S(=O)(=O)N4CCCC4)c3)cs2)ccc1O	-83*	8.2µM*	?	10%	-6	13µM*
COc1ccc(-c2cc(-c3nnc(COC(=O)c4ccncc4)o3)c3ccccc3n2)cc1OC	?	9.2µM*	-8%	0%	-6	-28%
COc1ccc(Cl)cc1C(=O)NCc1ccc(-c2nc3ncccc3o2)cc1	nt	nt	nt	nt	1	nt

Bioassay records deposited in PubChem BioAssay by National Center for Advancing Translational Sciences (NCATS).
